In PubChem BioAssay (NCATS):
Calls of active or inactive are those of the source. The call rests on the fitted dose curve; in most records, active means well fitted curve in the direction sought with a large enough effect; inconclusive means small, poorly fitted or top-dose-only effect, or effect the other way, or another doubt; inactive means no such curve, though single readings can be large or run the other way.

Assay: qHTS for inhibitors of adenylyl cyclases using a fission yeast platform: a pilot screen against the NCATS LOPAC library (AID 1347410)
Conditions: S. pombe CHP2027, fbp1-GFP fluorescence, 18 h, yeast expressing mammalian AC9 and human GNAS; series mostly up to 57.5 µM
Text: PI: Charles S. Hoffman Ph.D
Boston College, 140 Commonwealth Ave., Chestnut Hill, MA
Assay Development and Screening Technology Laboratory (ADST)
National Center for Advancing Translational Sciences (NCATS), Rockville, MD
National Institute of Health (NIH), Bethesda, Maryland
The fission yeast Schizosaccharomyces pombe uses a cAMP signaling pathway to link glucose-sensing to Protein Kinase A activity in order to regulate cell growth, sexual development, gluconeogenesis, and exit from stationary phase. Here, we describe the successful functional expression of all ten mammalian adenylyl cyclase (AC) genes, along with the human GNAS G-alpha gene in this organism. By measuring expression of a PKA-repressed fbp1-GFP reporter together with direct measurements of intracellular cAMP levels, one can detect both basal AC activity from all ten AC genes as well as GNAS-stimulated activity from eight of the nine transmembrane ACs (tmACs; AC2-AC9).
Further confirmation and validation of active compounds lead to the identification of diphenyleneiodonium chloride (DPI) as an inhibitor of basal AC activity. This fluorescence based fbp1-GFP-GNAS screening technology could facilitate the development of therapeutic compounds that target GNAS or the ACs, an area in which there is significant unmet need.
The gain-of-signal output is not substantially affected by cytotoxic compounds within the library.
Getz RA, et al., A fission yeast platform for heterologous expression of mammalian adenylyl cyclases and high throughput screening, Cellular Signaling, 2019, 60: 114-121. doi.org/10.1016/j.cellsig.2019.04.010.
PROTOCOL TABLE (as described by Inglese J, Shamu CE and Guy RK. 2007)
SEQUENCE No. (e.g., 1, 2, 3, etc.); […] (e.g., Cells, Incubation, Reagent, etc.); VALUE; DESCRIPTION.
1; Dispense growth medium; 2 uL; black, clear bottom, low base, 1536-well Aurora assay plate.
2; Compounds and control; 23 nL; Kalypsis pin tool (Wako USA) equipped with a 1536-well pin head to transfer to the assay plates.
3; Dispense yeast cells; 2 uL; CHP2027 cells.
4; Incubation; 18 hours (dark at 30C); Non-humidified microbial incubator.
5; Detector; 425V; Fluorescence; laser scanning cytometry.
NOTES (numbers refer to Sequence numbers above)
1. S. pombe growth medium EMM containing histidine, lysine, and uracil was initially dispensed into the assay plate to avoid yeast contamination using a Multidrop Combi dispenser (Thermo Fisher Scientific).
2. 10 mM stock solution of DPI (Sigma-Aldrich D2926) dissolved in DMSO was used as a 16-point dose response positive control, while 1.11 mM DPI stock solution was used as a single point max response positive control. Solvent DMSO was used as the negative control. Control DPI was transferred as a single-dose (column 3; rows 1-32; 1.11 mM stock), and multi-dose (column 4; rows 1-32; 10mM stock; 1:1.5 dilution; 16pnt titration) positive controls. Vehicle control DMSO was pinned into column 1-2, rows 1-32. Lopac compounds were pinned into columns 5-48 resulting to a final concentration range 57 µM to 78.4 nMControl DPI stock (10 mM) was prepared by dissolving 10 mg in 3.18 mL DMSO; while 1.11 mM DPI stock was prepared by mixing 100 uL of 10 mM DPI with 800 uL DMSO. To create the control plates, we initially start with a 384-well compound working plate. With a repeater pipette, (a.) 16 uL/well of 1.11 mM DPI was added to column 3; (b.) 16 uL/well of DMSO was added into rows 2-16 of column 4; (c.) 50 uL/well of DPI added to rows 1 and 2 of column 4; (d.) 32 uL serial dilution (two-thirds-fold) from rows 2 to 16 of column 4 with manual pipette. From the 384-well compound working plate, 7 uL of respective control compound was transferred to respective columns of the 1536-well compound plate using a multichannel pipette.
3. S. pombe CHP2027 (AC9-GNAS-PDE4D2) expressing fbp1-GFP cells were grown at 30C in EMM medium containing histidine, lysine, and uracil. […]

SMILES | outcome
CNC(=O)[C@H]1O[C@@H](n2cnc3c(NCc4cccc(I)c4)ncnc32)[C@H](O)[C@@H]1O | inactive
NCCCS(=O)(=O)O | inactive
Nc1ccn([C@H]2O[C@H](CO)[C@@H](O)C2(F)F)c(=O)n1 | inactive
CCCCCCCCCCCCCCCCCC(=O)OC(CC(=O)O)C[N+](C)(C)C (stereo not given) | inactive
CC(C)CC(NP(=O)(O)O[C@@H]1O[C@@H](C)[C@H](O)[C@@H](O)[C@H]1O)C(=O)NC(Cc1c[nH]c2ccccc12)C(=O)O (stereo not given in full) | inactive
CSc1ccccc1N1CCN(CCCCCC(=O)NC2CCCc3ccccc32)CC1 (stereo not given) | inactive
S=C(S)OC1CC2CC1C1CCCC21 (stereo not given) | inactive
CC[C@H]1OC(=O)[C@H](C)[C@@H](O[C@H]2C[C@@](C)(OC)[C@@H](O)[C@H](C)O2)[C@H](C)[C@@H](O[C@@H]2O[C@H](C)C[C@H](NC)[C@H]2O)[C@](C)(O)C[C@@H](C)CN(C)[C@H](C)[C@@H](O)[C@]1(C)O | inactive
O=C(Nc1ccc2[nH]ncc2c1)C1CCC1 | inactive
CCN1/C(=C/C(C)=O)Sc2ccc(OC)cc21 | inactive
NCC1OC(O[C@H]2[C@H](O)[C@@H](OC3C(O)C(N)CC(N)C3OC3OC(CO)C(O)C(O)C3N)O[C@@H]2CO)C(N)C(O)C1O (stereo not given in full) | inactive
OCC1O[C@H](O)C(Cl)C(O)C1O (stereo not given in full) | inactive
Nc1ncnc2c1ncn2[C@@H]1O[C@H](COP(=O)(O)CP(=O)(O)OP(=O)(O)O)[C@@H](O)[C@H]1O | inactive
O=C1/C(=C/c2ccsc2)CC/C1=C\c1cccs1 | inactive
Fc1ccc2[nH]c(CN3CCN(c4ccccn4)CC3)cc2c1 | inactive
O=C1NC(=O)/C(=C/c2ccc3nccnc3c2)S1 | inactive
N=c1ccn2c(n1)O[C@H]1[C@H](O)[C@@H](CO)O[C@H]12 | inactive
NC(=S)c1ccc[n+]([C@@H]2O[C@@H](COP(=O)([O-])OP(=O)(O)OC[C@H]3O[C@@H](n4cnc5c(N)ncnc54)[C@H](OP(=O)(O)O)[C@@H]3O)C(O)C2O)c1 (stereo not given in full) | inactive
N#C/C(=C\c1ccc(O)c(O)c1)C(=O)c1ccc(O)c(O)c1 | inactive
CCOC(=O)N1CCN(/[N+]([O-])=N/Oc2ccc([N+](=O)[O-])cc2[N+](=O)[O-])CC1 | inactive

SMILES | outcome
COc1ccc(Br)cc1S(=O)(=O)NC(=O)/C=C/c1ccccc1Cc1ccc2ccccc2c1 | inactive
Nc1nc2c(ncn2[C@@H]2O[C@H](CO)[C@@H](O)[C@@H]2O)c(=O)[nH]1 | inactive
CS(=O)(=O)c1ccc(-n2nc(C(F)(F)F)cc2-c2ccc(F)cc2)cc1 | inactive
CN1[C@@H](CC(=O)c2ccccc2)CCC[C@H]1C[C@H](O)c1ccccc1 | inactive
O=C(c1cc(O)c(O)c([N+](=O)[O-])c1)c1ccccc1F | inactive
O=C(Nc1ccc2c(c1)CCN(Cc1ncn[nH]1)C2)c1ccccc1-c1ccc(C(F)(F)F)cc1 | inactive
NC[C@@H]1O[C@H](C23CC4CC(CC(C4)C2)C3)Cc2c1ccc(O)c2O | inactive
CCCCC#Cc1nc(NC)c2ncn([C@@H]3O[C@H](CO)[C@@H](O)[C@H]3O)c2n1 | inactive
CCOC(=O)C1=C(C)NC(C)=C(C(=O)OCC)C1c1c(F)c(F)c(F)c(F)c1F | inactive
Nc1nc(Nc2ccccc2)nc2c1ncn2[C@@H]1O[C@H](CO)[C@@H](O)[C@H]1O | inactive
CN(C)CCC(c1ccc(Cl)cc1)c1ccccn1 (stereo not given) | inactive
Clc1ccc(N2CCN(Cc3c[nH]c4ncccc34)CC2)cc1 | inactive
O=C(O)CC[C@@H](C(=O)O)N1C(=O)c2ccccc2C1=O | inactive
CCC1C(=O)OCC1Cc1cncn1C (stereo not given) | inactive
CC1CN(S(=O)(=O)c2cccc3cnccc23)CCN1 (stereo not given) | inactive
Oc1ccccc1O | inactive
NCCCCCCCCCCN | inactive
CNCC[C@H](Oc1ccc(C(F)(F)F)cc1)c1ccccc1 | inactive
CC[C@H]1OC(=O)[C@H](C)C(O[C@H]2C[C@@](C)(OC)[C@@H](O)[C@H](C)O2)[C@H](C)[C@@H](OC2O[C@H](C)C[C@H](N(C)C)[C@H]2O)[C@](C)(O)C[C@@H](C)CN(C)[C@H](C)[C@@H](O)[C@]1(C)O (stereo not given in full) | inactive
O=C(Nc1ccccc1)c1cc([N+](=O)[O-])ccc1Cl | inactive
